Reference: PubChem BioAssay (Tox21)
Records with an inconclusive call do not appear. The source made the active and inactive calls. The call rests on the fitted dose curve; in most records, active means well fitted curve in the direction sought with a large enough effect in the repeat runs; inconclusive means weak or mixed curves; inactive means no such curve, though single readings can be large; an effect the other way counts as inactive or inconclusive.

Experiments:
[1] = A CellTox Green Cytotoxicity Assay to monitor cytotoxicity in HEK293 cells - 32 hour (AID 1224881); further: nearly all actives have a fitted effect of over 40% in size
Summary of the method: (§1)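 HEK293 cells premixed with CellTox Green dye were seeded at 600 cells/well and left 5 h at 37 C/5% CO2 before pin transfer of 23 nL compound in DMSO. Fluorescence from dye bound to dead-cell DNA was read during 40 h treatment.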

[2] = A CellTox Green Cytotoxicity Assay to monitor cytotoxicity in HepG2 cells - 0 hour (AID 1224882); further: nearly all actives have a fitted effect of over 35% in size
Summary of the method: (§2)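 HepG2 cells were seeded together with the CellTox Green dye at 600 cells/well, left 5 h at 37 C/5% CO2, then given compounds in DMSO. Fluorescence from dye bound to dead-cell DNA was read repeatedly over 40 h of treatment at 37 C.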

[3] = A CellTox Green Cytotoxicity Assay to monitor cytotoxicity in HepG2 cells - 32 hour (AID 1224883); further: nearly all actives have a fitted effect of over 50% in size
Summary of the method: as §2

[4] = A CellTox Green Cytotoxicity Assay to monitor cytotoxicity in HEK293 cells - 8 hour (AID 1224884); further: nearly all actives have a fitted effect of over 35% in size
Summary of the method: as §1

[5] = qHTS RealTime-Glo MT Cell Viability Assay in HepG2 cells - 16 hour (AID 1224885); further: nearly all actives have a fitted effect of over 50% in size
Summary of the method: (§3)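 Real-time, nonlytic viability: 600 HepG2 cells/well mixed with NanoLuc enzyme plus prosubstrate; 5 h settle, compound (DMSO) added by pintool; luminescence monitored over 40 h at 37 C.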

[6] = qHTS RealTime-Glo MT Cell Viability Assay in HEK293 cells - 24 hour (AID 1224886); further: top concentration of the series differs between compounds; nearly all actives have a fitted effect of over 50% in size
Summary of the method: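 Cells + reagent dispensed (600 cells/well, HEK293) → 5 h at 37 C/5% CO2 → 23 nL compound in DMSO pinned → 40 h at 37 C → luminescence read at 0, 8, 16, 24, 32, 40 h.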

[7] = qHTS RealTime-Glo MT Cell Viability Assay in HEK293 cells - 8 hour (AID 1224887); further: top concentration of the series differs between compounds; nearly all actives have a fitted effect of over 50% in size
Summary of the method: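 HEK293 cells mixed with RealTime-Glo reagents (NanoLuc plus cell-permeant prosubstrate) at 600 cells/well, preincubated 5 h at 37 C/5% CO2, then given 23 nL compound in DMSO. Nonlytic luminescence from viable cells was read at 0, 8, 16, 24, 32 and 40 h.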

[8] = A CellTox Green Cytotoxicity Assay to monitor cytotoxicity in HEK293 cells - 16 hour (AID 1224888); further: nearly all actives have a fitted effect of over 35% in size
Summary of the method: as §1

[9] = qHTS RealTime-Glo MT Cell Viability Assay in HepG2 cells - 0 hour (AID 1224889); further: nearly all actives have a fitted effect of over 50% in size
Summary of the method: as §3

[10] = A CellTox Green Cytotoxicity Assay to monitor cytotoxicity in HepG2 cells - 8 hour (AID 1224890); further: nearly all actives have a fitted effect of over 45% in size
Summary of the method: as §2
On the % scale 0 is the no-effect control and ±100 the full control effect.

CC(Oc1ccc(Oc2ncc(C(F)(F)F)cc2Cl)cc1)C(=O)O (stereo not given)
inactive: Potency [1] | outcome [2] | Potency [3] | Potency [4] | Potency [5] | Potency [6] | Potency [7] | Potency [8] | Potency [9] | Potency [10]

CCOc1nc(C(Cl)(Cl)Cl)ns1
inactive: Potency [1] | outcome [2] | Potency [3] | Potency [4] | Potency [5] | Potency [6] | Potency [7] | Potency [8] | Potency [9] | Potency [10]

BrCCCCCCBr
inactive: Potency [1] | outcome [2] | Potency [3] | Potency [4] | Potency [5] | Potency [6] | Potency [7] | Potency [8] | Potency [9] | Potency [10]

O=[N+]([O-])c1ccc(CBr)cc1
inactive: Potency [1] | outcome [2] | Potency [3] | Potency [4] | Potency [5] | Potency [6] | Potency [7] | Potency [8] | Potency [9] | Potency [10]

ClCC(Cl)(Cl)Cl
inactive: Potency [1] | outcome [2] | Potency [3] | Potency [4] | Potency [5] | Potency [6] | Potency [7] | Potency [8] | Potency [9] | Potency [10]

O=NN1CCCCC1
inactive: Potency [1] | outcome [2] | Potency [3] | Potency [4] | Potency [5] | Potency [6] | Potency [7] | Potency [8] | Potency [9] | Potency [10]

CCOC(=O)/C=C(C)/C=C/C[C@@H](C)CCCC(C)C
inactive: Potency [1] | outcome [2] | Potency [3] | Potency [4] | Potency [5] | Potency [6] | Potency [7] | Potency [8] | Potency [9] | Potency [10]

COc1cc(C[C@@H](C)N)c(OC)cc1C
inactive: Potency [1] | outcome [2] | Potency [3] | Potency [4] | Potency [5] | Potency [6] | Potency [7] | Potency [8] | Potency [9] | Potency [10]

COP(=S)(OC)Oc1c(Cl)cc(C)cc1Cl
inactive: Potency [1] | outcome [2] | Potency [3] | Potency [4] | Potency [5] | Potency [6] | Potency [7] | Potency [8] | Potency [9] | Potency [10]

C[C@]12CC[C@H]3[C@@H](CCC4=CC(=O)CC[C@@]43C)[C@@H]1CC[C@@H]2C(=O)O
inactive: Potency [1] | outcome [2] | Potency [3] | Potency [4] | Potency [5] | Potency [6] | Potency [7] | Potency [8] | Potency [9] | Potency [10]

C1CCC(C2CCCCC2)CC1
inactive: Potency [1] | outcome [2] | Potency [3] | Potency [4] | Potency [5] | Potency [6] | Potency [7] | Potency [8] | Potency [9] | Potency [10]

CNC(=O)O/N=C(\C)SC
inactive: Potency [1] | outcome [2] | Potency [3] | Potency [4] | Potency [5] | Potency [6] | Potency [7] | Potency [8] | Potency [9] | Potency [10]

O=C(O)C(Br)CBr (stereo not given)
inactive: Potency [1] | outcome [2] | Potency [3] | Potency [4] | Potency [5] | Potency [6] | Potency [7] | Potency [8] | Potency [9] | Potency [10]

CC(CCc1ccccc1)NC(C)C(O)c1ccc(O)cc1 (stereo not given)
inactive: Potency [1] | outcome [2] | Potency [3] | Potency [4] | Potency [5] | Potency [6] | Potency [7] | Potency [8] | Potency [9] | Potency [10]

CCC(=O)C(CCN(C)C)(c1ccccc1)c1ccccc1
inactive: Potency [1] | outcome [2] | Potency [3] | Potency [4] | Potency [5] | Potency [6] | Potency [7] | Potency [8] | Potency [9] | Potency [10]

CC1=C(C(=O)O)N2C(=O)[C@@H](N)[C@H]2SC1
inactive: cytotoxicity increase [1] -10.4% [at 15.8 µM] | cytotoxicity [2] -6.07% [at 15.8 µM] | cytotoxicity increase [3] -8.31% [at 15.8 µM] | cytotoxicity increase [4] -10.6% [at 15.8 µM] | activity change, negative = cytotoxic [5] 0.0678% [at 15.8 µM] | activity change, negative = cytotoxicity [6] -0.764% [at 15.8 µM] | activity change, negative = cytotoxicity [7] -0.746% [at 15.8 µM] | activity change [8] -1.57% [at 15.8 µM, hits give high values] | activity change, negative = cytotoxicity [9] -0.386% [at 15.8 µM] | cytotoxicity increase [10] -7.33% [at 15.8 µM]

CN1CCC(N(Cc2ccccc2)c2ccccc2)CC1
inactive: Potency [1] | outcome [2] | Potency [3] | Potency [4] | Potency [5] | Potency [6] | Potency [7] | Potency [8] | Potency [9] | Potency [10]

Cc1cccc(C#N)c1
inactive: Potency [1] | outcome [2] | Potency [3] | Potency [4] | Potency [5] | Potency [6] | Potency [7] | Potency [8] | Potency [9] | Potency [10]

CCOP(=S)(OCC)SCSc1ccc(Cl)cc1
inactive: Potency [1] | outcome [2] | Potency [3] | Potency [4] | Potency [5] | Potency [6] | Potency [7] | Potency [8] | Potency [9] | Potency [10]

CC1(C)CON(Cc2ccccc2Cl)C1=O
inactive: Potency [1] | outcome [2] | Potency [3] | Potency [4] | Potency [5] | Potency [6] | Potency [7] | Potency [8] | Potency [9] | Potency [10]

CCN(Cc1ccc(Cl)nc1)/C(=C/[N+](=O)[O-])NC
inactive: Potency [1] | outcome [2] | Potency [3] | Potency [4] | Potency [5] | Potency [6] | Potency [7] | Potency [8] | Potency [9] | Potency [10]

CCCCC(=O)Cl
inactive: Potency [1] | outcome [2] | Potency [3] | Potency [4] | Potency [5] | Potency [6] | Potency [7] | Potency [8] | Potency [9] | Potency [10]
